From the supplement of paper PMC12067926
Values without a mark were called inactive.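 How the source made its calls: active = growth AUC significantly below the DMSO wells by Dunnett test; inactive = the rest.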

What follows are targets tested with O=C(Oc1ccccc1)n1c(C(F)(F)F)nc2cc(Cl)c(Cl)cc21 (assay: relative growth (AUC of 72 h growth curve relative to DMSO control, dAUC) (ratio); higher = more growth (less inhibition), active = hit call of the paper). Settings: 20 µM.
Procedure: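 Environmental bacterial isolates (Iceland stream sediment and Silwood Park soil) and whole stream-sediment communities were grown in LB from a 1:100 dilution with each pesticide at 20 µM (1% DMSO). A600 was read hourly for 72 h and the area under a spline-fitted growth curve (AUC) was computed. dAUC is the mean AUC of 3 biological replicates divided by the mean AUC of the DMSO controls. Significance was tested by Dunnett's test against the DMSO control.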
With Arthrobacter 1 (Arthrobacter humicola) the relative growth was 0.211 (active).
In the case of Community 4, the relative growth is reported as 0.809.
In the case of Argrobacterium 1 (Agrobacterium sp.), the relative growth is reported as 0.752 (active).
For Community 10, the relative growth was 0.772.
Bacillus 1 (Bacillus foraminis) showed a relative growth of 0.747.
Serratia 1 (Serratia sp. 2015-2462-01) was tested, and the relative growth was 0.366 (active).
For Hymenobacter 1 (Hymenobacter glaciei), the relative growth was 0.165 (active).
With Pseudomonas 3 (Pseudomonas mandelii) the relative growth was 0.765 (active).
With Pseudomonas 4 (Pseudomonas peli) the relative growth was 0.336 (active).
Pseudomonas 1 (Pseudomonas baetica) was tested, and the relative growth was 0.741.
With Arthrobacter 3 (Arthrobacter sp.) the relative growth was 0.0715 (active).
For “Flavobacterium 2 (Flavobacterium succinicans)”, the relative growth was 0.0416 (active).
In the case of “Microbacterium 1 (Microbacterium arborescens)”, the relative growth is reported as 0.785 (active).
For Community 9, the relative growth was 0.363 (active).
“Carnobacterium 1 (Carnobacterium gallinarum)” was tested, and the relative growth was 0.0839 (active).
For Arthrobacter 2 (Arthrobacter humicola), the relative growth was 0.00975 (active).
In the case of “Paenibacillus 1 (Paenibacillus castaneae)”, the relative growth is reported as 0.00512 (active).
With Aeromonas 2 (Aeromonas sobria) the relative growth was 0.0369 (active).
Neobacillus 1 (Neobacillus soli) showed a relative growth of 0.826.
For Community 8, the relative growth was 0.787.
In the case of Sphingomonas 2 (Sphingomonas sp.), the relative growth is reported as 0.0208 (active).
For Rhizobium 1 (Rhizobium herbae), the relative growth was 0.0292 (active).
With Oryzobacter 1 (Oryzobacter terrae) the relative growth was 0.00822 (active).
“Flavobacterium 1 (Flavobacterium glaciei)” was tested, and the relative growth was 0.0789 (active).
For “Prolinoborus 1 (Prolinoborus fasciculus)”, the relative growth was 0.283 (active).
In the case of Pseudomonas 5 (Pseudomonas baetica), the relative growth is reported as 0.765 (active).
Pseudomonas 6 (Pseudomonas sp.) gave a relative growth of 0.777.
In the case of Aeromonas 3 (Aeromonas popoffii), the relative growth is reported as 0.337 (active).
In the case of Aeromonas 1 (Aeromonas sp. AE235), the relative growth is reported as 0.32 (active).
For “Pseudomonas 2 (Pseudomonas vancouverensis)”, the relative growth was 0.735 (active).
For Community 6, the relative growth was 0.563 (active).
For Community 7, the relative growth was 1.01.
